Measured values: PubChem BioAssay AID2330 (Broad Institute, 2010)
Screen size: about 37,000 compounds; about 2,800 (7.6%) were called active. Another 1% or so got no clear call; they are omitted. This excerpt belongs to a sample that is enriched for actives. A number with no mark means an inactive call. Rule as the data show it: active = inhibition above about 80%; inconclusive = no clear call, values can overlap the other calls; inactive = below that.

Test: NOMO-1 AML cell viability reduction, primary screen, STK33 inhibitor project, CellTiter-Glo luminescence (AID 2330)
Details: NOMO-1 AML viability, 72 h, active compounds read high, concentration not given here

SMILES	inhibition
C[C@@H]1CN([C@@H](C)CO)C(=O)c2cccc(NC(=O)Nc3ccc(F)cc3)c2O[C@@H]1CN(C)Cc1ccc(C(=O)O)cc1	0.82%
N=c1n(CC(=O)c2ccc(Cl)c(Cl)c2)c2ccccc2n1Cc1ccccc1	92.6% (active)
C[C@H](CO)N1C[C@H](C)[C@H](CN(C)Cc2ccc3c(c2)OCO3)Oc2c(NC(=O)NC3CCCCC3)cccc2C1=O	42.4%
CC(C)=CCCC1(C)C=Cc2c(ccc3c2[nH]c2cc(O)c(C)cc23)O1 (stereo unspecified)	108% (active)
COC(=O)c1c(NC(=O)c2cc(-c3ccccn3)nc3c(C)cc(C)cc23)sc(C)c1C	19.6%
COc1ccc(NC(=O)Nc2ccc3c(c2)C(=O)N([C@H](C)CO)C[C@H](C)[C@H](CN(C)C(=O)Nc2c(C)noc2C)OCCCC[C@@H](C)O3)cc1	-10.5%
C[C@H](CO)N1C[C@H](C)[C@H](CN(C)C)Oc2c(NC(=O)C3CCOCC3)cccc2C1=O	-4.27%
Cn1c(OCc2cccnc2)nc2c1c(=O)n(Cc1ccc(Cl)c(Cl)c1)c(=O)n2C	27.8%
O=C(Nc1ccccc1)C(=S)Nc1ccccc1	38.4%
C[C@@H]1CN([C@H](C)CO)C(=O)c2cc(NC(=O)Nc3ccc(C(F)(F)F)cc3)ccc2O[C@H]1CN(C)C(=O)Nc1ccccc1	24.7%
O=C1C(=O)N(CCn2c3ccccc3c3nc4ccccc4nc32)c2ccccc21	119% (active)
C[C@@H]1CN([C@H](C)CO)C(=O)c2cc(NC(=O)Nc3ccc4c(c3)OCO4)ccc2O[C@H]1CN(C)Cc1ccc(-c2ccccc2)cc1	113% (active)
C[C@H]1CN([C@@H](C)CO)C(=O)Cc2cc(NC(=O)Nc3ccc(C(F)(F)F)cc3)ccc2O[C@H]1CN(C)Cc1ccc(C(=O)O)cc1	12.6%
C[C@@H]1CN([C@H](C)CO)C(=O)Cc2cc(NS(=O)(=O)c3cccs3)ccc2O[C@@H]1CN(C)Cc1ccc(C(=O)O)cc1	-19.7%
C[C@H]1CN([C@@H](C)CO)C(=O)c2cccc(NC(=O)C3CCCCC3)c2O[C@H]1CN(C)C(=O)NC1CCCCC1	-16%
COc1ccc(S(=O)(=O)Nc2ccc3c(c2)C(=O)N([C@@H](C)CO)C[C@H](C)[C@@H](CN(C)Cc2ccc(C(F)(F)F)cc2)O3)cc1	33.8%
C[C@@H]1CN([C@H](C)CO)C(=O)c2cc(NC(=O)Cc3ccccc3)ccc2O[C@H]1CN(C)S(=O)(=O)c1cn(C)cn1	4.97%
C[C@@H]1CN([C@@H](C)CO)C(=O)c2cccc(NC(=O)CCCCCC(=O)Nc3ccccc3N)c2O[C@@H]1CN(C)CC1CCCCC1	125% (active)
C[C@@H]1CN([C@H](C)CO)C(=O)Cc2cc(NC(=O)NC3CCCCC3)ccc2O[C@H]1CN(C)Cc1ccc(Cl)c(Cl)c1	20.7%
COc1ccc(CN(C)C[C@@H]2Oc3ccc(NC(=O)Nc4ccc(OC)cc4)cc3CC(=O)N([C@H](C)CO)C[C@H]2C)cc1	22%
CNC[C@H]1Oc2ccc(NS(=O)(=O)c3ccc(F)cc3)cc2CC(=O)N([C@H](C)CO)C[C@H]1C	-15.6%
COCc1nc2c([nH]1)C(c1ccccc1COc1ccc(Cl)cc1)C(C#N)=C(N)O2 (stereo unspecified)	111% (active)

SMILES	inhibition
Cc1ccc([N+](=O)[O-])cc1NC(=O)CSC1=NCCS1	21.4%
CC(=O)Oc1ccc(N(C(C)=O)S(=O)(=O)c2ccc(Cl)cc2)cc1	42.4%
C[C@H]1CN([C@@H](C)CO)C(=O)c2cccc(NC(=O)Nc3ccc(C(F)(F)F)cc3)c2O[C@H]1CN(C)S(=O)(=O)c1ccccc1	54.4%
O=[N+]([O-])c1cccc(NC(=S)Nc2nn(Cc3ccc(Cl)cc3Cl)cc2Cl)c1	111% (active)
Cc1ccc(NC(=O)CSc2ncnc3sc(C)c(C)c23)cc1	11.3%
COc1ccc(S(=O)(=O)Nc2ccc3c(c2)CC(=O)N([C@H](C)CO)C[C@@H](C)[C@@H](CN(C)C(=O)Nc2cccc4ccccc24)O3)cc1	-1.33%
C[C@H](CO)N1C[C@H](C)[C@@H](CN(C)C(=O)Nc2ccc3c(c2)OCO3)Oc2c(cccc2N(C)C)C1=O	13.3%
COc1ccccc1NC(=O)CCC(=O)c1ccc(C)cc1	29.1%
O=S(=O)(c1ccc(Cl)cc1)c1nc(-c2ccccc2F)oc1NCCN1CCOCC1	16.2%
Cc1nnc(SCC(=O)Nc2cc(Cl)ccc2C)s1	22.1%
Oc1cc(O)c2c(c1)OC(c1ccc(O)c(O)c1)C(O)C2 (stereo unspecified)	6.96%
CCOC(=O)c1c(NC(=O)Cn2nc([N+](=O)[O-])c(Br)c2C)sc2c1CCCC2	41.4%
CCn1c(SCC(=O)Nc2cc(Cl)ccc2OC)nnc1-c1ccc(Br)cc1	25%
COC(=O)C(C)N(C(=O)c1ccccc1[N+](=O)[O-])c1c(C)cccc1C (stereo unspecified)	3.25%
COc1ccc(NC(=O)N(C)C[C@@H]2Oc3c(NS(C)(=O)=O)cccc3C(=O)N([C@H](C)CO)C[C@H]2C)cc1	12.7%
CCOC(=O)c1cc(=O)c2ccc(OCc3ccccc3)cc2o1	105% (active)
CN1C(=O)C(O)(CC(=O)c2ccco2)c2cc([N+](=O)[O-])ccc21 (stereo unspecified)	36.2%
O=C(CSc1nc2sc3c(c2c(=O)[nH]1)CCC3)Nc1ccccc1C(F)(F)F	26%
COc1ccc(NC(=O)N(C)C[C@@H]2OCCCC[C@@H](C)Oc3ccc(NS(=O)(=O)c4c(C)noc4C)cc3C(=O)N([C@H](C)CO)C[C@@H]2C)cc1	7.62%
C[C@@H]1CN([C@H](C)CO)C(=O)Cc2cc(NS(C)(=O)=O)ccc2O[C@@H]1CN(C)C(=O)Nc1ccc2c(c1)OCO2	-3.88%
O=C(CSc1nnc(-c2ccco2)n1-c1ccccc1)Nc1ccc(F)cc1	3.32%
Cc1ccc(-n2nnnc2-c2cnn(-c3ccccc3)c2C)cc1	29.6%

SMILES	inhibition
COc1ccc(CNC(=O)c2c(C)oc3c2cc(OC(C)=O)c2ccccc23)cc1	43%
O=C(NCc1ccco1)c1ccc2c(c1)C(=O)N(Cc1cccnc1)C2=O	20%
C[C@H](CO)N1C[C@H](C)[C@@H](CN(C)Cc2ccc3c(c2)OCO3)Oc2c(NC(=O)C3CCOCC3)cccc2C1=O	20.1%
CC(C)(C)c1ccc(-c2[nH]nc(NC(=O)c3ccccc3Cl)c2Br)cc1	123% (active)
C[C@@H]1CN([C@H](C)CO)C(=O)Cc2cc(NC(=O)Cc3ccccc3)ccc2O[C@H]1CN(C)Cc1ccc(Oc2ccccc2)cc1	13.7%
COc1ccc(CN(C)C[C@H]2Oc3c(NC(=O)c4cnccn4)cccc3C(=O)N([C@H](C)CO)C[C@@H]2C)cc1	5.98%
C[C@@H]1CN([C@H](C)CO)C(=O)c2cc(NC(=O)Nc3ccc4c(c3)OCO4)ccc2O[C@@H]1CN(C)Cc1ccc(C(F)(F)F)cc1	50.9%
CCN1CCN(C(=O)N[C@@H](C(=O)N[C@@H]2C(=O)N3C(C(=O)O)=C(CSc4nnnn4C)CS[C@H]23)c2ccc(O)cc2)C(=O)C1=O	16.9%
Cc1noc(C)c1NC(=O)N(C)C[C@@H]1Oc2ccc(NS(C)(=O)=O)cc2C(=O)N([C@@H](C)CO)C[C@@H]1C	-15.6%
CCn1c(=O)cc(O)c2ccccc21	27.9%
COc1cc(OC)cc(C2C(C#N)=C(N)OC(N)=C2C#N)c1	38.6%
N#Cc1c(SCC(=O)Nc2ccccc2)ncc2cc3ccccc3nc12	110% (active)
Cc1noc(C)c1NC(=O)Nc1ccc2c(c1)C(=O)N([C@H](C)CO)C[C@@H](C)[C@@H](CN(C)Cc1ccccc1)O2	-0.997%
C[C@@H]1CN([C@@H](C)CO)C(=O)c2cc(NC(=O)Cc3ccccc3)ccc2O[C@H]1CN(C)Cc1ccc(Cl)c(Cl)c1	54.8%
COc1cc(C(C)=O)ccc1OCC(O)Cn1nc(C)cc1C (stereo unspecified)	10.2%
COc1ccc(OC)c(NC(=O)CSc2n[nH]c(-c3ccncc3)n2)c1	14.4%
O=C(CSc1nnc(-c2cccs2)n1-c1ccccc1Cl)Nc1cccc(C(=O)O)c1	-8.58%
Cc1ccc(S(=O)(=O)Nc2ccc3c(c2)C(=O)N([C@@H](C)CO)C[C@@H](C)[C@H](CN(C)Cc2ccc(C(F)(F)F)cc2)O3)cc1	118% (active)
C[C@H](CO)N1C[C@H](C)[C@H](CN(C)C)Oc2ccc(NC(=O)Nc3ccc(F)cc3)cc2CC1=O	-3.06%
Cc1noc(C)c1NC(=O)N(C)C[C@H]1Oc2ccc(NC(=O)Nc3ccc(C(F)(F)F)cc3)cc2CC(=O)N([C@@H](C)CO)C[C@@H]1C	8.18%
C[C@@H]1O[C@@H](O[C@H]2[C@@H](Oc3cc(O)c4c(c3)O[C@H](c3ccc(O)cc3)CC4=O)O[C@H](CO)[C@@H](O)[C@@H]2O)[C@H](O)[C@H](O)[C@H]1O	-11.7%
C[C@@H]1CN([C@H](C)CO)C(=O)c2cc(NS(=O)(=O)c3ccc(F)cc3)ccc2O[C@@H]1CN(C)C(=O)Nc1cccc2ccccc12	15.5%
